This is an account of results in PubChem BioAssay (Tox21).

Several values for one entry are separate records, joined by “and”; a condition that tells them apart may be missing. Equal values may be shown once. Results filed as inconclusive are left out. Where a call stands in place of a potency, no number is given. Some structures have more than one record in an assay (separate samples or runs), and their calls can disagree. Activity calls are given as the source filed them. Calls come from the whole dose curve; as a rule, active = well fitted cell-killing curve with a large enough effect in the repeat runs; inconclusive = weak or mixed curves, or effect the other way; inactive = no such curve, though single readings can be large or run the other way.
Potency is the fitted concentration of half-maximal effect.

The nature of the assay: qHTS assay for identifying genotoxic compounds that show differential cytotoxicity against isogenic chicken DT40 cell lines with known DNA damage response pathways - Rev3 mutant cell line (AID 743014). Note: nearly all actives have a fitted effect of over 55% in size. The settings on record: chicken DT40 Rev3-/- viability, CellTiter-Glo, 40 h; series mostly up to 68.4 µM. The source says:
National Center for Advancing Translational Sciences [NCATS]
NIH Chemical Genomics Center [NCGC]
U.S. Environmental Protection Agency [EPA]
National Institutes of Environmental Health Sciences [NIEHS]
National Toxicology Program [NTP]
U.S. Food and Drug Administration [FDA]
DNA repair pathways play a critical role in cellular homeostasis by repairing DNA damage induced by endogenous processes and xenobiotics. Isogenic chicken DT40 cell lines deficient in different DNA repair pathways can be used to identify genotoxic compounds and aid in characterizing the nature of the DNA damage induced. Two DNA repair-deficient cell lines with disrupted genes, Rad54/Ku70 or Rev3, were used to screen the Tox21 10K compound library. Possible genotoxicity was based on the presence of a significant increase in cytotoxicity in one or more of the DNA repair-deficient cell lines compared to that observed in the parental DNA repair-proficient cell line. CellTiter Glo viability assay (Promega, Madison, WI) was used to measure cell viability in these cells after compound treatment. This assay includes the data from the Rev3 mutant cell line.
Tox21 Assay Protocol Summary:
300 DT40 mutant cells in 5 uL/well were dispensed into white, solid-bottom 1536-well plates using a Multidrop Combi (ThermoFisher Scientific, Waltham, MA) dispenser. After the assay plates were incubated at 37 C/5% CO2 for approximately 0.5 hour, 23 nL of compounds dissolved in DMSO, positive controls or DMSO only was transferred into the assay plate by a pintool work station (Kalypsys, San Diego, CA). The assay plates were incubated at 37 C/5% CO2 for 40 hours. After 5 uL per well of CellTiter-Glo reagent was added into each well of the assay plates, the plates were incubated for 30 min at room temperature and the luminescence intensity of the plates was measured using a ViewLux (PerkinElmer, Shelton, CT) plate reader.
In general terms: Quantitative high-throughput screening tests each substance at several concentrations.
Turning to `C=CC(=O)NC(C)(C)CS(=O)(=O)O`, the Potency result is “inactive”.

For `COc1ccc(O)cc1`, the Potency result was “inactive”.

With `O=C(O)CCCCC1CCSS1` (stereo not given), the Potency result is “inactive”.

As for `Cc1c(N(C)CS(=O)(=O)O)c(=O)n(-c2ccccc2)n1C`, the Potency entry is “inactive”.

In the case of `CC1=NN(c2ccccc2)C(=O)C1`, the Potency entry is “inactive”.

On to `CCCCCCCC(=O)OCC(O)CO` (stereo not given), for which the Potency result is “inactive”.

For the compound `CN(C)Cc1cc(CN(C)C)c(O)c(CN(C)C)c1`, the Potency entry was “inactive”.

In the case of `CCCCCCCCCCCCCCCCCC(=O)OCC(O)CO` (stereo not given), the Potency result was “inactive”.

On to `CC(C)(C)NCC(O)c1ccc(O)c(CO)c1` (stereo not given), for which the Potency result was “inactive”.

With `COc1ccccc1O`, the Potency entry was “inactive”.

In the case of `COC(=O)C1CCC(C(=O)OC)CC1` (stereo not given), the Potency result is “inactive”.

Turning to `COc1cc2c(c(OC)c1OC)-c1ccc(OC)c(=O)cc1[C@@H](NC(C)=O)CC2`, the Potency is 66.8 nM (active) and 12 nM (active) and 7.7 nM (active).

For the compound `CC(=O)Oc1ccccc1C(=O)O`, the Potency result was “inactive”.

As for `N[C@@H](Cc1c[nH]c2ccc(O)cc12)C(=O)O`, the Potency result is “inactive”.

`O=C1CCCCCN1`: the Potency entry is “inactive”.

`CC(C)(C)CC(C)(C)c1ccc(O)c(-n2nc3ccccc3n2)c1`: the Potency result is “inactive”.

For the compound `NC(=O)N1c2ccccc2C=Cc2ccccc21`, the Potency result is “inactive and 30.6 µM (active)”.

`c1ccc2[nH]c(-c3cscn3)nc2c1`: the Potency entry was “inactive and 54.5 µM (active)”.

With `CC1(C)O[C@@H]2[C@@H](CO[C@@]3(COS(N)(=O)=O)OC(C)(C)O[C@@H]23)O1`, the Potency result was “inactive”.

For the compound `C[C@]12CC[C@@H]3c4ccc(O)cc4CC[C@H]3[C@@H]1CCC2=O`, the Potency result was “inactive”.

For the compound `CCOC(=O)C(C)(C)Oc1ccc(Cl)cc1`, the Potency result was “inactive”.

Regarding `CCCCOCCOCCOC(C)=O`, the Potency result is “inactive”.

Consider `CO[C@H]1C=CO[C@@]2(C)Oc3c(C)c(O)c4c(O)c(c(/C=N/N5CCN(C)CC5)c(O)c4c3C2=O)NC(=O)/C(C)=C\C=C[C@H](C)[C@H](O)[C@@H](C)[C@@H](O)[C@@H](C)[C@H](OC(C)=O)[C@@H]1C`, for which the Potency is 29.8 µM (active) and 24.6 µM (active).

For the compound `CC(C)CC(C)CC(O)CC(C)C` (stereo not given), the Potency entry is “inactive”.

On to `CCCCCCCCOc1ccc(C(=O)c2ccccc2)c(O)c1`, for which the Potency entry was “inactive and 61.1 µM (active)”.

On to `CCn1cc(C(=O)O)c(=O)c2ccc(C)nc21`, for which the Potency result is “inactive”.

Consider `Cc1cccc2ccccc12`, for which the Potency entry is “inactive”.

As for `CCc1cc(C(N)=S)ccn1`, the Potency result is “inactive”.

With `CCOCCO`, the Potency entry was “inactive”.

Consider `C/C=C/c1ccc(O)c(OC)c1`, for which the Potency entry is “inactive”.

For the compound `O=c1c(-c2ccc(O)cc2)coc2cc(O)cc(O)c12`, the Potency is 21.1 µM (active) and 53.5 µM (active) and 48.6 µM (active).

On to `Oc1cccc(O)c1`, for which the Potency result was “inactive”.

For `C#C[C@]1(O)CC[C@H]2[C@@H]3CCc4cc(O)ccc4[C@H]3CC[C@@]21C`, the Potency was 18.8 µM (active) and 27.1 µM (active).

On to `C[C@]12C=CC(=O)C=C1CC[C@@H]1[C@@H]2C(=O)C[C@@]2(C)[C@H]1CC[C@]2(O)C(=O)CO`, for which the Potency result was “inactive and 4.86 µM (active)”.

On to `C[C@]12CC[C@@H]3c4ccc(O)cc4C[C@@H](CCCCCCCCCS(=O)CCCC(F)(F)C(F)(F)F)[C@H]3[C@@H]1CC[C@@H]2O` (stereo not given in full), for which the Potency was 11.9 µM (active) and inactive.

Regarding `NC(=O)OCC(COC(N)=O)c1ccccc1`, the Potency entry is “inactive”.

In the case of `CCCCOC(=O)CCCCCCCCC(=O)OCCCC`, the Potency is 68.6 µM (active).

Turning to `C=CCOC(=O)CC(C)C`, the Potency entry was “inactive”.

As for `Cc1cnc(NC(=O)C2=C(O)c3ccccc3S(=O)(=O)N2C)s1`, the Potency result was “inactive and 27.4 µM (active) and 8.63 µM (active)”.

As to `CC(C)=CCC/C(C)=C/CO`, the Potency result is “inactive”.
